Assay results from PubChem BioAssay (EPA / NIEHS).
Records with an inconclusive call do not appear. Active and inactive are the calls of the source. Rule for the calls, unless noted: active = hit-call score of the fitted dose curve at least 0.9, where 1 is the maximum; inconclusive = response in the unintended direction; inactive = score below 0.9.

Tests used:
[1] = Tanguay_ZF_120hpf_BRAI_legacy: (Legacy) Oregon State University Tanguay Lab 120 Hour Post-fertilization zebrafish Assay for Brain Malformation (AID 2283641)
In short: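 Tropical 5D wild-type zebrafish embryos exposed statically until 120 hpf at 28C, 0.64% DMSO final, sealed and dark. Brain malformation scored present/absent by brightfield at 120 hpf; dead embryos excluded. Trimethyltin chloride 5uM positive control.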

[2] = Tanguay_ZF_120hpf_SOMI_legacy: (Legacy) Oregon State University Tanguay Lab 120 Hour Post-fertilization zebrafish Assay for Somite Malformation (AID 2283647)
In short: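 Dechorionated Tropical 5D wild-type zebrafish embryos, one per well from 6 hpf, statically exposed at 28C to 120 hpf in 0.64% DMSO; somite malformation scored present/absent by brightfield; trimethyltin 5 uM positive control; dead embryos not scored.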

[3] = Tanguay_ZF_120hpf_PFIN_legacy: (Legacy) Oregon State University Tanguay Lab 120 Hour Post-fertilization zebrafish Assay for Pectoral Fin Malformation (AID 2283648);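 note: each larva judged yes or no for fin defect by brightfield with dead larvae skipped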
In short: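 Binary pectoral fin malformation call at 120 hpf by brightfield microscopy; 5D wild-type zebrafish, chorion removed at 4 hpf, one embryo per well from 6 hpf, static exposure at 28C; DMSO (0.64% final) as baseline.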

[4] = Tanguay_ZF_120hpf_CFIN_legacy: (Legacy) Oregon State University Tanguay Lab 120 Hour Post-fertilization zebrafish Assay for Caudal Fin Malformation (AID 2283649)
In short: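 Dechorionated Tropical 5D wild-type embryos, one per well from 6 hpf, static exposure to 120 hpf at 28C in 0.64% DMSO. Caudal fin malformation scored by brightfield as present/absent; not scored in dead embryos.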

[5] = Tanguay_ZF_120hpf_PIG_legacy: (Legacy) Oregon State University Tanguay Lab 120 Hour Post-fertilization zebrafish Assay for Pigmentation Malformation (AID 2283650)
In short: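 Brightfield scoring of pigmentation malformation at 120 hpf, recorded as binary present/absent per larva. Exposure: dechorionated 5D wild-type embryos, one per well, static from 6 hpf at 28C, final DMSO 0.64% (vol/vol). Dead embryos not scored.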

[6] = Tanguay_ZF_120hpf_CIRC_legacy: (Legacy) Oregon State University Tanguay Lab 120 Hour Post-fertilization zebrafish Assay for Circulatory Malformation (AID 2283651)
In short: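 Binary circulatory-malformation call at 120 hpf via brightfield imaging, relative to DMSO controls. Embryos (5D strain, chorion removed) received static, light-shielded exposure at 28C.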

[7] = Tanguay_ZF_120hpf_SWIM_legacy: (Legacy) Oregon State University Tanguay Lab 120 Hour Post-fertilization zebrafish Assay for Swim Bladder Malformation (AID 2283654);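 note: swim bladder malformation in each larva scored yes or no under brightfield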
In short: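 Tropical 5D embryos dechorionated at 4 hpf; 1 embryo/well from 6 hpf; static, sealed, dark exposure at 28C until 120 hpf; final DMSO 0.64%; 5uM trimethyltin chloride positive control; swim bladder defect recorded yes/no; dead embryos not scored.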

[8] = Tanguay_ZF_120hpf_TRUN_legacy: (Legacy) Oregon State University Tanguay Lab 120 Hour Post-fertilization zebrafish Assay for Truncated Body (AID 2283655)
In short: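 Dechorionated Tropical 5D wild-type embryos placed singly from 6 hpf and statically exposed to 120 hpf at 28C, final DMSO 0.64%. Truncated body scored as present/absent by brightfield; not scored in dead embryos.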

[9] = read-out: kallikrein-3 (KLK3), KLK3 (gene 354); experiment: LTEA_HepaRG_KLK3: Life Technologies and Expression Analysis (LTEA) Assay for kallikrein-3 (KLK3) using HepaRG (AID 2283652; active = hit-call score of the fitted dose curve at least 0.9, where 1 is the maximum; inactive = score below 0.9); conditions: mRNA level, 48 h; actives raise or lower the signal
In short: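 KLK3 transcript levels were measured by TaqMan qRT-PCR with normalisation to three housekeeping genes. HepaRG cultures received chemicals for 48 h at up to 100 uM (half-log, 8 points, 0.5% DMSO vehicle), fitted in both directions against DMSO.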

[10] = read-out: solute carrier (SLC22A6), SLC22A6 (gene 9356); experiment: LTEA_HepaRG_SLC22A6: Life Technologies and Expression Analysis (LTEA) Assay for solute carrier (SLC22A6) using HepaRG (AID 2283653; active = hit-call score of the fitted dose curve at least 0.9, where 1 is the maximum; inactive = score below 0.9); conditions: mRNA level, 48 h; actives raise or lower the signal
Method: LTEA_HepaRG is a cell based, multiplexed-readout assay that uses HepaRG, a human liver cell line, with measurements taken at 48 hours after chemical dosing on a 96-well plate.LTEA_HepaRG_SLC22A6 is one of 102 assay component(s) measured in the LTEA HepaRG cell culture assay. It is a marker of NR mediated transport.Data from the assay component LTEA_HepaRG_SLC22A6 was analyzed into 1 endpoint. This assay endpoint, LTEA_HepaRG_SLC22A6, was analyzed with bidirectional fitting relative to DMSO as the negative control and baseline of activity. Using a type of inducible reporter, measures of mRNA induction for gain or loss-of-signal activity can be used to understand regulation of transcription factor activity. To generalize the intended target to other relatable targets, this assay endpoint is annotated to the transporter intended target family, where the subfamily is organic anion transporter.
A total of 1060 chemcials from the ToxCast library were tested in eight-point concentration-response experiments. Cell culture and cytotoxicity assays were conducted at Thermo Fisher Scientific's Custom Services facility (Madison, WI). A single lot of human HepaRG cells (Thermo Fisher Scientific, Frederick, MD) was used for the cell culture experiments. 96-well format collagen type I coated plates of human HepaRG cells were prepared using established methods. Briefly, cryopreserved HepaRG cells were thawed, plated at a density of approximately 100,000 cells/well in HepaRG Thaw, Plate, and General Purpose media (HPRG770, Thermo Fisher Scientific), and incubated for 48 hours. 0.5% DMSO was selected as vehicle control to balance the requisite need of DMSO in HepaRG cultures to maintain differentiation (for example, baseline metabolism, proportions of hepatocytes vs. cholangiocytes), while enabling further hepatic receptor pathway activation (for example, PXR and CAR) in response to chemical exposure. 48 hours after plating, the culture medium was replaced with HepaRG Serum-Free Incudtion Media. Cells were exposed to each test chemical in duplicate and maintained in CO2 incubators for another 48 hours. Chemical plates were thawed to room temperature and 200x concentrations of treatment groups were prepared. 8-point conentration-reponse curves were made with the highest exposure at 100 uM, followed by half-log dilutions, all in 0.5% DMSO. […] Fluidigm's 96.96 Dynamic ArrayTM (Fluidigm, Amsterdam, the Netherlands) technology was used for gene expression analyses by quantitative reverse transcription polymerase chain reaction (qRT-PCR, performed by Quintiles/Expression Analysis, Durham, NC)89. […]

Measured: AC50

C[C@](N)(Cc1ccc(O)c(O)c1)C(=O)O
inactive: [1] | [2] | [3] | [4] | [5] | [6] | [7] | [8]

CC(C)(O)c1coc(S(=O)(=O)NC(=O)Nc2c3c(cc4c2CCC4)CCC3)c1
inactive: [1] | [2] | [3] | [4] | [5] | [6] | [7] | [8]

Cc1[nH]cnc1C[C@H]1CCc2c(C)c3ccccc3n2C1=O
inactive: [1] | [2] | [3] | [4] | [5] | [6] | [7]

CCCCC(CC)COC(=O)c1ccc(C(=O)OCC(CC)CCCC)cc1 (configuration not stated)
inactive: [1] | [2] | [3] | [4] | [5] | [6] | [7] | [8]

CC(C)CCO
inactive: [1] | [2] | [3] | [4] | [5] | [6] | [7] | [8]

CCCCCCCCO
inactive: [1] | [2] | [3] | [4] | [5] | [7] | [8]

C1N2CN3CN1CN(C2)C3
inactive: [1] | [2] | [3] | [4] | [6] | [7]

CCOC(=O)COc1ccc2c(c1)CC(NCC(O)c1cccc(Cl)c1)CC2 (configuration not stated)
inactive: [1] | [2] | [3] | [4] | [5] | [7] | [8]

CN(C)c1ccc(Cc2ccc(N(C)C)cc2)cc1
inactive: [1] | [2] | [3] | [4] | [5] | [6] | [7] | [8]

COCCOc1cc2cc(C(=O)NC3CCN(C(C)C)CC3)n(CC(=O)Nc3ccc(Cl)cn3)c2cn1
inactive: [1] | [2] | [3] | [4] | [5] | [6] | [7] | [8]

O=C(O)CCN(C1(C(=O)NO)CCCC1)S(=O)(=O)c1ccc(Oc2ccc(F)cc2)cc1
inactive: [1] | [2] | [3] | [4] | [6] | [7]

CC[C@H]1OC(=O)[C@H](C)[C@@H](O[C@H]2C[C@@](C)(OC)[C@@H](O)[C@H](C)O2)[C@H](C)[C@@H](O[C@@H]2O[C@H](C)C[C@H](N(C)C)[C@H]2O)[C@](C)(O)C[C@@H](C)C(=O)[C@H](C)[C@@H](O)[C@]1(C)O
inactive: [1] | [2] | [3] | [4] | [5] | [6] | [8]

C=CCCCCCCCCC(=O)O
inactive: [1] | [2] | [3] | [4] | [5] | [6] | [7] | [8]

CC/C(=C\C(=N/O)C(N)=O)C(C)[N+](=O)[O-] (configuration not stated)
inactive: [1] | [2] | [3] | [4] | [5] | [6] | [7] | [8]

On1ccccc1=S
inactive: [1] | [2] | [3] | [4] | [5] | [6] | [8]
active: [7] 0.0615 µM

CCOC(=O)c1ccc(C2CCC(NC[C@H](O)COc3ccc(O)c(NS(C)(=O)=O)c3)CC2)cc1 (some centres not stated)
inactive: [1] | [2] | [3] | [4]

CCCN(C1CCN(C(=O)C2CCNCC2)CC1)[C@@H]1CCc2ccc(OC)cc2C1
inactive: [1] | [2] | [3] | [4] | [5] | [6] | [7] | [8]

Oc1ccc2c(c1)-c1ccccc1C2
inactive: [1] | [6] | [7] | [8]
active: [2] 49.1 µM | [3] 36 µM | [4] 35.1 µM | [5] 41 µM

CC(C)CCCCCCOC(=O)c1ccc(C(=O)OCCCCCCC(C)C)c(C(=O)OCCCCCCC(C)C)c1
inactive: [1] | [2] | [3] | [4] | [6] | [9] | [10] | [7] | [8]

CNCc1ccc(NC(=O)c2c[nH]c3c2C(=O)CCC3)cc1
inactive: [1] | [2] | [3] | [4] | [5] | [6] | [7] | [8]

CCOc1cccc(-n2cc(C(=O)N3CCN(c4cc(C(=O)O)c5ccccc5c4)CC3)nc2-c2ccc(C)cc2)c1
inactive: [1] | [2] | [3] | [4] | [5] | [7] | [8]

Cc1ccc(N)cc1O
inactive: [1] | [2] | [3] | [4] | [5] | [6] | [7]

Fc1ccccc1[C@@H](F)COC1CCC(Nc2ncnc3[nH]ncc23)CC1 (some centres not stated)
inactive: [1] | [2] | [3] | [4] | [5] | [6] | [7] | [8]

CCCCC(CC)COC(=O)CCCCCCCCC(=O)OCC(CC)CCCC (configuration not stated)
inactive: [1] | [2] | [3] | [4] | [5] | [6] | [7] | [8]

CCn1nc(Cc2ccccc2)cc1C1CCN(C[C@H]2C[C@H](N(C)[C@@H](C(=O)O)C(C)C)C[C@@H]2c2cccc(F)c2)CC1
inactive: [1] | [2] | [3] | [4] | [5] | [6] | [7] | [8]

O=C(O)CC(O)C(=O)O (configuration not stated)
inactive: [1] | [2] | [3] | [4] | [5] | [6] | [7] | [8]

CC(C)CCCCCCCOC(=O)CCCCC(=O)OCCCCCCCC(C)C
inactive: [1] | [2] | [3] | [4] | [5] | [6] | [7] | [8]

CC(C)CC(C)(O)C#CC(C)(O)CC(C)C (configuration not stated)
inactive: [1]

C1=CCCC=CCCC=CCC1
inactive: [1] | [2] | [3] | [4] | [5] | [6] | [7] | [8]

O=C(O)c1cccc(N(Cc2cccnc2)c2ccc(OC(F)F)c(OC(F)F)c2)c1
inactive: [1] | [2] | [3] | [4] | [6] | [7] | [8]

Cc1ccc(S(=O)(=O)O)cc1C
inactive: [1] | [2] | [3] | [4] | [6] | [7] | [8]

COc1ccc(-n2nc(C(F)F)cc2-c2ccc(S(C)=O)cc2)cc1 (configuration not stated)
active: [1] 40.4 µM | [3] 48.1 µM | [4] 12.8 µM
inactive: [2] | [6] | [7] | [8]

CC1(C)C(=O)N(Br)C(=O)N1Br
inactive: [1] | [2] | [3] | [4] | [6] | [7]

O=P(OC(CCl)CCl)(OC(CCl)CCl)OC(CCl)CCl
active: [1] 31.7 µM | [2] 9.13 µM | [3] 40.3 µM | [4] 30 µM | [7] 25.9 µM | [8] 36.2 µM
inactive: [6]

CCN(C(=O)c1cc(C)cc(OC[C@H](C)Nc2ccncc2)c1)C(C)C
inactive: [1] | [2] | [3] | [4] | [6] | [8]

CCNc1ccccc1
inactive: [1] | [2] | [3] | [4] | [6] | [7] | [8]

CC(=O)c1ccc2c(c1)[C@H](NC(=O)c1ccc(F)cc1)[C@@H](O)C(C)(C)O2
inactive: [1] | [2] | [3] | [4] | [6] | [7] | [8]

CCCCCCCCCCCCc1ccccc1
inactive: [1] | [2] | [3] | [4] | [6] | [7] | [8]

O=C1OC(=O)C2C3C=CC(C3)C12 (configuration not stated)
inactive: [1] | [2] | [3] | [4] | [6] | [7] | [8]

Cn1c(=O)cc(Oc2ccc(F)cc2F)c2cnc(NCC(C)(C)O)nc21
inactive: [1] | [2] | [3] | [4] | [6] | [7] | [8]
